± gives the standard deviation of the averaged measurements. In all, about 25,000 sequences were measured (“ln(normalized median fluorescence intensity)”: median about 10, highest 2% from about 12 on). This is one part of a sample in which the highest values are shown more often than they occur.
system: PfAP2-G AP2 domain (GST-tagged); test: gcPBM binding intensity (ln(normalized median fluorescence intensity)); higher = stronger DNA binding
Procedure, shortened: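 Binding intensity values are the highest Masliner-normalised natural-log median intensity among replicate spots of either probe orientation. The binding step lasted 1 h in 1× PBS with 1% milk, 0.2 mg/ml BSA, 0.5% salmon testes DNA and 0.03% Triton X-100, using GST-tagged P. falciparum DNA-binding domains expressed in E. coli on an Agilent 4 × 180k array of primer-extended double-stranded 36-bp intergenic genomic probes plus negative controls. Alexa488 anti-GST antibody and a 488 nm scan detected bound protein.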

Sequence | gcPBM binding intensity (ln)
ATATATATACTGTGTACACACATATGTATTTATATA [CACACA_site4600] | 11.6 ± 0.78
ATGTGATATAAGTACACACACATATGTATATAGAAT [CACACA_site1823] | 11.5 ± 1.1
TATATAAATATATATGTACACACATATACATGTTGA [CACACA_site9022] | 11.3 ± 0.92
AAAAATTACCCTTGTGTACACATATATTATCTGTAT [CACACA_site4513] | 11.6 ± 0.95
TAAAAGTATATATATACACACATAAATATATATGTA [CACACA_site663] | 9.86 ± 0.14
AGATAAAATAAATACACACACATAAATACGTACAAA [CACACA_site4739] | 11.7 ± 0.74
TCTTACTAATTTATGGGGACTTATCACCTATTCAGT [CACACA_negctrl_site652] | 10.5 ± 0.23
TAAATATTTTTTTAGACACACATATATCTATGATAT [CACACA_site1107] | 9.705 ± 0.049
AATAGTAATTTGAATACACACAATAATATATTTATA [CACACA_site7055] | 9.96 ± 0.042
GAATACACCACGCACACACACTTGAGAAAAAATAAA [CACACA_site7747] | 10.6 ± 0.56
TTTTTTTTTTTTTTTTTTATATTTCATAATTTCATT [XGTACX_negctrl_site579] | 9.33 ± 0.71
ATATTATAAATATAATGTACGTTTTAATTTCATGTT [XGTACX_site3557] | 11.2 ± 0.79
AAATTATTTCTTTGCGCATGTAGCTTTTATACTATT [TGCATGCA_site819] | 9.98 ± 0.16
TAAATTAATAAAAAGTGTACATAATATACATATATA [XGTACX_site8604] | 11.3 ± 0.66
TTATATATATGACTTTGTACATATACATATTTTTTA [XGTACX_site4669] | 10.7 ± 0.54
AAGAAATATATATATATATATATATATATATATGTA [TGCATGCA_negctrl_site442] | 9.67 ± 0.16
TGTAAATAATATAATAGTACGCATATTTTTATTGAA [XGTACX_site284] | 11.4 ± 0.78
TATTTATAATAGTGTACACAATTATAAACTGAATAT [CACACA_site6041] | 11.7 ± 0.89
GGAAAATGAAAACAAGGTACACATAAGAACAAACAA [XGTACX_site1221] | 11.4 ± 0.87
TATATTATAGGTTGTGTACACATATTATATAGTACT [CACACA_site4583] | 11.6 ± 0.88
TTTTGTTGAAAAGTAAGATATTCCAACATGTTTTTA [CACACA_negctrl_site391] | 9.88 ± 0.014
ATAATCCTTGGACACACACACACACTAGTAAATAAA [CACACA_site4423] | 10.9 ± 0.57
AATAAACATATATGTACACACATATACATATATATA [CACACA_site2848] | 11.4 ± 1.2

Sequence | gcPBM binding intensity (ln)
ATATATATAATTTGTACACACAAATATGCATATATA [CACACA_site3432] | 11.3 ± 0.98
TATACAAAATATTTTACACACACATATATATACATA [CACACA_site2616] | 10.01 ± 0.057
ACATATTAATTATAAAGTACATATATATATATATAT [XGTACX_site4540] | 11.3 ± 0.79
AAATATATATTCAAAAGTACACAATTTGTTAATAAT [XGTACX_site8917] | 11.4 ± 0.82
TAGATATATAATTTGCGTACACAAATAATATATTTT [XGTACX_site6397] | 11.4 ± 0.97
TGTATAAATAAATGCGTACACACTAATAAAAAAAAA [CACACA_site858] | 11.6 ± 0.8
AGAAATTAATCGAGGTGTACGTACATCCAAATATAT [XGTACX_site7650] | 11.8 ± 1.2
ATATATATAAATATATGTACTAATATATACATATAT [XGTACX_site2289] | 11 ± 0.69
TGCACAAAATTATGCACACACCTAAAATTAATTTTT [CACACA_site5596] | 10.2 ± 0.21
ACATAAATAATAAAAACACACATATGTACATATATA [CACACA_site1913] | 11.3 ± 0.79
AACCATAAAAAGTGTACACATATAAAAAATATGGAA [CACACA_site4199] | 11.7 ± 1.1
AACATATTAATGTACACACACCCACGCACAAACAAA [CACACA_site7320] | 11.5 ± 0.91
AGTTTCCATATGAGGTGTACATATATAATTTATTAT [XGTACX_site2369] | 11.6 ± 0.71
TATTTTTATAAAAACTGTACATAATAAATAAAAATA [XGTACX_site4743] | 11.1 ± 0.62
AAATATTATGTACGCACACACATTTTTGATATATAA [CACACA_site7755] | 11.5 ± 0.88
ATAAATACTTTTTGGTGTACACTTTTAAATGAAAAA [XGTACX_site3042] | 11.8 ± 1
CATATTAATATTATGGGTACATATAAATTTACATTC [XGTACX_site687] | 11.4 ± 0.83
ATATATATATAATTTGTACACACAAATATGCATATA [CACACA_site9136] | 11.3 ± 0.88
CGCAACGTGAAAATACGTACACATACATTTTTATAT [XGTACX_site330] | 11.7 ± 0.85
TTGTGAAATAAAATTTGTACACACATATATATATAT [XGTACX_site1078] | 11.2 ± 0.86
TATTAAAAGGTGAGTACACACATATATGTGTATATA [CACACA_site7070] | 11.4 ± 0.83
ATGTACATTTTTTTCACACATACATTAATTTATGAG [CACACA_site5801] | 11.3 ± 0.87
TTATTAAAAATGGTATGTACGCACATAATATATATA [XGTACX_site3230] | 11.5 ± 0.71

Sequence | gcPBM binding intensity (ln)
TATATATATACATACGTACACACAAATATTAAAATA [CACACA_site1950] | 11.8 ± 1.2
ATATCTTCACTTATATGTACTTACATTTTTTTTTTT [XGTACX_site8696] | 11.4 ± 0.81
TTAACATAAATTGTGTCATTTTTTTTTTTTTTTTTA [CACACA_negctrl_site1221] | 9.725 ± 0.021
ACATAAGAACATATTTGTACGTATATAAATTAAATA [XGTACX_site6127] | 11.4 ± 0.79
AGGACTAATATTTGAACACACATATAACATATACAT [CACACA_site7803] | 9.95 ± 0.085
AAGATACACTTAATCGCACACGAAATTATATATTTA [CACACA_site3063] | 10.1 ± 0.24
ATATTTTTGTTCAGGAGTACAGTTCAAGATGAAAAT [XGTACX_site4178] | 11.6 ± 0.99
TTTTTTTTAGTATGAACACACATATATATTATAAAA [CACACA_site2935] | 10.1 ± 0.25
CATATATAACATATAACACACATACTTAGTATTACA [CACACA_site5674] | 10.1 ± 0.24
ATATAATTACCATATGGTACACACATATATATATGT [XGTACX_site7393] | 11.3 ± 0.62
TATAATTATATTTGGAGTACAAATTTTTTTTTTTTT [XGTACX_site7494] | 11.5 ± 0.9
TAATGCATTTTCGCATGTACATATTTCTCTTTATAT [XGTACX_site8915] | 11.1 ± 0.71
ATATTATTTTAAAGTACACACATATATTAAGATATA [CACACA_site5306] | 11.4 ± 1
AAAAAAAAAAAAAAAAGTACACATAATTGTATATGT [XGTACX_site6339] | 11.7 ± 0.75
TATGTATATATATAAAGTACGCAAATTTATAATAAG [XGTACX_site8744] | 11.5 ± 0.98
ATAACATACATAACAACACACAATATTTATATGTAT [CACACA_site210] | 9.85
TATTTTAATTTTTGTTGTACGCAAATGTGAGGGCAT [XGTACX_site4663] | 11.7 ± 1.2
TTTTACTCTTAAAATAATAAAAAATATTCACATTTA [CACACA_negctrl_site1508] | 9.63 ± 0.085
ATATTTAAAGAATAAGTGCAAAATGTAATTAATTTT [GTGCAC_site9901] | 10.065 ± 0.007
TTATTTTCATATAGGTGTACATAAAAATATTCTTAT [XGTACX_site8861] | 11.6 ± 0.82
AATAGTAAAAGATATACACACACCAAAAAATATAAT [CACACA_site5293] | 10.2 ± 0.12
AAACAAAAGGAAAACATATATATATTAAATGTATAT [CACACA_negctrl_site1663] | 9.64 ± 0.33
AAAAATGTATGTATGGTGCAGTATTCATATCATTTT [GTGCAC_site9458] | 10.03 ± 0.021

Sequence | gcPBM binding intensity (ln)
ATATATTCATTTTTATGTACGTAAATTGTAAATTGG [XGTACX_site8242] | 11.6 ± 0.92
GGGGGGGGAGGGTGAATACACACGTAATAATCATAA [CACACA_site1716] | 11.6 ± 0.94
TTTTTTTTTTTAAATTGTACTTATTTTATATTATAT [XGTACX_site1077] | 11.4 ± 0.9
GTTATAAAATATGGCACACAAAATGTAAGTAAATGA [CACACA_site1458] | 10.5 ± 0.2
TATAAAAGGTAAGAGTGTACAAGTAAAAAATTTTTA [XGTACX_site771] | 11.2 ± 0.7
AAAATAACGAGTCAAACACACATATATATATATATA [CACACA_site2039] | 10.1 ± 0.25
AGATATATATTTTATTGTACACATTAAAGTATAAAA [XGTACX_site7194] | 11.5 ± 1.1
AATATATATGAAAAAAGTACTCAAGGAATAAAAAAA [XGTACX_site7720] | 11.3 ± 0.67
ATAAATACATTAAAATGTACATAAAAATATTACTGG [XGTACX_site1484] | 11.2 ± 0.67
ATATATATATAATGTGTACACACATATGTATTTATA [CACACA_site8170] | 11.7 ± 0.67
TATATTTAACATACTTTTTTTTTTTTTTTTTTTTTT [CACACA_negctrl_site938] | 10.9 ± 0.45
ACGTATCAATTTATTGGTACACATAAATATATATAT [XGTACX_site5556] | 11.3 ± 0.92
AAAAAAAATAATAATACACACAATATGATATGTACA [CACACA_site850] | 10.4 ± 0.17
CAAAAAATATATTTTTGTACTTATGTTTTTATTTTG [XGTACX_site5230] | 11.1 ± 0.76
ATTTTTTTTTTTATGTGTACATATATTTTTTTAATT [XGTACX_site7921] | 11.6 ± 0.97
TAATTTATGACACGCGCACACATATATATATAGTAA [CACACA_site4249] | 10.6 ± 0.42
TTTAAACCTTAATATTGTACGCAAAAAAAAAAAGAA [XGTACX_site3757] | 11.6 ± 1
ATATATATAATATAGGTGCACTACTTATTTAAAAAA | 10.5 ± 0.36
TTCTTTAAAATATTATGTACACATTGCGAACAGTTT [XGTACX_site5418] | 11.7 ± 1
TGTTCCGAAGGTTGTACACACATAGAAATATACATA [CACACA_site3874] | 11.6 ± 0.74

Reference: the supplement of paper PMC11417369
